Screening results as filed in PubChem.
Shown are actives, neighbours in structure and some others; about 7.5% of the full set was active somewhere.
NPC1 promoter act: activates the NPC1 promoter; Potency, µM (highest dose often 9.22 µM), actives largely listed as activators; Huh7 NPC1 promoter luciferase reporter, 24 h; 320,000 compounds, 2.4% hits; further: nearly all actives have a fitted effect of over 60% in size
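Luciferase expression driven by the NPC1 promoter was measured in stably transfected Huh7 cells after a 24 h compound incubation, using a luciferase reagent and a luminescence read.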
SMN2 splice enh: SMN2 splice variant enhancement | HEK293 SMN2-luciferase splicing reporter, luminescence, 30-36 h | 210,000 compounds, 2.8% hits | Potency, µM (series often up to 46.1 µM), hits mostly activators | AID 1458; further: nearly all actives have a fitted effect of over 55% in size
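HEK293 cells carry an SMN2 minigene-luciferase reporter in which exon 7 inclusion puts luciferase in frame. Cells were seeded at 2000 cells/well, attached for 10-12 hours, then exposed to compounds for 30-36 hours at 37C before ONE-Glo luminescence.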
FLuc modulator: counter-screen for miR-21 project: firefly luciferase inhibitors or activators; P08659; purified FLuc, Km substrates, luminescence inhibition; Potency, µM (top dose mostly 57.5 µM), actives largely listed as inhibitors; 360,000 compounds, 6.9% hits; further: nearly all actives have a fitted effect of over 55% in size
Target sequence (P08659 whole entry, looked up): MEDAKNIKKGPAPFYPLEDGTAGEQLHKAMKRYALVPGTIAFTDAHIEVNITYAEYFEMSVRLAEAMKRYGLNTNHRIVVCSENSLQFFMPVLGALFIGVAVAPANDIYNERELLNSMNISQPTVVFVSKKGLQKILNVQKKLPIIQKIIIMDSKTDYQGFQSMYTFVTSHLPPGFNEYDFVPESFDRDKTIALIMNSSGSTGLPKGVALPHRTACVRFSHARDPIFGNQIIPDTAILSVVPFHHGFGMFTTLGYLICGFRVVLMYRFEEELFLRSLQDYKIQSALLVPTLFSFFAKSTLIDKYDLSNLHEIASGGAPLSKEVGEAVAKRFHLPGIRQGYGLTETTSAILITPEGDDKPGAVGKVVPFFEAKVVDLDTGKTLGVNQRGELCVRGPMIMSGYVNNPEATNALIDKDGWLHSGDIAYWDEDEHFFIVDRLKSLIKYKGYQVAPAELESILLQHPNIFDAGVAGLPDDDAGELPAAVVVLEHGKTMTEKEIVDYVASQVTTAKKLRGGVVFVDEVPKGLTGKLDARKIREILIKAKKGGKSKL
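Purified P. pyralis luciferase (10nM final) with 10uM D-luciferin and 10uM ATP (Km levels) in 50mM Tris acetate pH 7.5, 10mM Mg acetate, 0.01% Tween-20, 0.05% BSA; qHTS 6-point titration, ~60 µM downward; luminescence read.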
Rab9 promoter act: Rab9 promoter activation; Huh7 Rab9 promoter-luciferase reporter, luminescence, 24 h; Potency, µM (doses to about 9.22 µM), hits mostly activators; 320,000 compounds, 2.8% hits; AID 485297; further: nearly all actives have a fitted effect of over 60% in size
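Luciferase signal after 10 min detection reagent at ambient indicates Rab9 promoter upregulation; stably transfected Huh7 cells were treated 24 h with compound in DMSO at 37 °C, 5% CO2.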
ELG1 genotox: genotoxicity induction in ELG1-luciferase HEK293T cells. Potency, µM (titrated, usually from 46 µM), most hits filed as activators. 330,000 compounds, 1.3% hits. HEK293T ELG1-luciferase reporter, luminescence, 16 h; further: nearly all actives have a fitted effect of over 60% in size
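Cells (2,000/well) expressing the ELG1-luciferase fusion are dosed by pin tool and kept 16 hr at 37 °C, 5% CO2. Signal comes from ONE-Glo luciferase reagent after 30 min at room temperature.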
Of the large screens only hits and unclear results are named; the others gave an inactive call. The call rests on the fitted dose curve; in most records, active means well fitted curve in the direction sought with a large enough effect; inconclusive means small, poorly fitted or top-dose-only effect, or another doubt; inactive means no such curve, though single readings can be large; an effect the other way counts as inactive or inconclusive.

Cc1nc(SCC(=O)c2ccc(Cl)s2)c2oc3ccccc3c2n1	NPC1 promoter act inconclusive, FLuc modulator 9.5µM, Rab9 promoter act inconclusive
CSc1nnc(-c2ccccc2)o1	none
COc1ccc(-c2csc(NC(=O)CN3C(=O)C4CCCCC4C3=O)n2)c(OC)c1 (stereo not given)	FLuc modulator inconclusive (no result: SMN2 splice enh)
CC(=O)Nc1cccc(-c2cc(C)c3cc4c(cc3n2)OCO4)c1	NPC1 promoter act inconclusive, FLuc modulator 8.5µM, ELG1 genotox inconclusive (no result: SMN2 splice enh)
O=C(CSc1nnc(NC(=O)c2ccco2)s1)Nc1ccccc1	SMN2 splice enh inconclusive, FLuc modulator 21µM
CCC(=O)c1ccc(OCC(=O)Nc2ccccc2C(=O)NC2CC2)cc1	none (no result: SMN2 splice enh)
CCNc1nc(N)nc(-c2cc(Cl)ccc2O)n1	NPC1 promoter act 4µM, SMN2 splice enh 11µM, FLuc modulator 1.7µM, Rab9 promoter act 1.3µM, ELG1 genotox inconclusive
COc1cc(/C=N/NC(=O)c2cccc(NC(=O)c3ccccc3C)c2)ccc1O	FLuc modulator 19µM (no result: SMN2 splice enh)
O=C(Nc1nc2ccccc2s1)Nc1ccc(F)cc1F	NPC1 promoter act 1µM, FLuc modulator 0.85µM, Rab9 promoter act 1.3µM, ELG1 genotox 4.1µM (no result: SMN2 splice enh)
COc1cc(CN2CCN(C(=O)c3ccc(-c4ccccc4)cc3)CC2)cc(OC)c1OC	FLuc modulator 21.3µM, ELG1 genotox inconclusive (no result: SMN2 splice enh)
CCOc1ccc(CC(=O)NCCc2sc3nc(-c4ccc(OC)cc4)nn3c2C)cc1	none (no result: NPC1 promoter act, SMN2 splice enh, Rab9 promoter act, ELG1 genotox)
CC(C)(C)c1ccc(C(=O)NCCc2ccccc2)cc1	NPC1 promoter act 0.35µM, FLuc modulator 0.76µM, Rab9 promoter act 0.089µM, ELG1 genotox inconclusive (no result: SMN2 splice enh)
N/C(=N\OC(=O)c1cccs1)c1cccc([N+](=O)[O-])c1	FLuc modulator 3.4µM, ELG1 genotox inconclusive
CN(C)S(=O)(=O)c1cccc(NC(=O)c2cc([N+](=O)[O-])ccc2N2CCCCC2)c1	none (no result: SMN2 splice enh, FLuc modulator)
CC1Cc2ccccc2N1C(=O)CN1CCc2ccccc2C1 (stereo not given)	none (no result: SMN2 splice enh)
COc1cc(/C=N/N=C(\N)c2nonc2N)ccc1O	FLuc modulator 21.3µM, ELG1 genotox inconclusive
NC(Cc1cccc(-c2ccccc2CP(=O)(O)O)c1)C(=O)O (stereo not given)	none (no result: FLuc modulator, ELG1 genotox)
Clc1cccc(-c2nnc(-c3ccccc3)o2)c1	NPC1 promoter act 1.41µM, SMN2 splice enh 12.6µM, FLuc modulator 1.51µM, Rab9 promoter act 0.891µM, ELG1 genotox 1.16µM
COc1ccc(-c2cc(C(=O)Oc3ccc(C)cc3)c3ccccc3n2)cc1	FLuc modulator inconclusive (no result: NPC1 promoter act, Rab9 promoter act, ELG1 genotox)
Cc1nc(-c2ccccc2)sc1-c1ccn[nH]1	NPC1 promoter act 1.4µM, SMN2 splice enh 7.9µM, FLuc modulator 1.5µM, Rab9 promoter act 2.8µM, ELG1 genotox 2.6µM
C=CCn1c(Sc2ncc([N+](=O)[O-])s2)n[nH]c1=O	none (no result: SMN2 splice enh)
O=C(Nc1nnc(/C=C/c2ccccc2)s1)c1ccco1	FLuc modulator 12µM (no result: SMN2 splice enh)
Oc1ccc(Cl)cc1Cc1cc(Cl)cc(Cc2cc(Cl)ccc2O)c1O	none (no result: NPC1 promoter act, FLuc modulator, Rab9 promoter act, ELG1 genotox)
Cc1ccc(C(=O)Nc2c(C)n(C)n(-c3ccccc3)c2=O)cc1S(=O)(=O)N1CCCCC1	none (no result: NPC1 promoter act, SMN2 splice enh, FLuc modulator, Rab9 promoter act)
CC(C)(C)c1ccc(C(=O)Nc2ccc(C(=O)NCc3cccnc3)cc2)cc1	FLuc modulator 12µM (no result: SMN2 splice enh)
Cc1c(CC(=O)N[C@H](C(=O)O)C(C)C)c(=O)oc2cc3c(cc12)CCC(C)(C)O3	NPC1 promoter act 2.8µM, FLuc modulator 11µM, Rab9 promoter act 1.8µM, ELG1 genotox inconclusive (no result: SMN2 splice enh)
O=C(c1cc2cc(Br)ccc2[nH]1)N1CCc2ccccc21	NPC1 promoter act 5.01µM (no result: SMN2 splice enh)
CCc1ccccc1NS(=O)(=O)c1ccc2[nH]cc(C(=O)N3CCCCC3)c(=O)c2c1	none (no result: NPC1 promoter act, Rab9 promoter act, ELG1 genotox)
CCc1ccc(CN(C)C(=O)c2cc(COc3cccc(C(F)(F)F)c3)on2)nc1	none (no result: SMN2 splice enh)
CCOC(=O)c1cnc(-n2nc(C)cc2C)nc1Oc1ccc(C(=O)OC)cc1	none (no result: SMN2 splice enh)
Cc1cc(C)c2nc(N3CCCC(C(=O)NCCCN4CCOCC4)C3)sc2c1 (stereo not given)	SMN2 splice enh 14µM, FLuc modulator inconclusive, Rab9 promoter act inconclusive
Cc1ccc(N(Cc2ccc([N+](=O)[O-])cc2)C(=O)c2ccco2)cc1C	none
Clc1ccccc1OCc1nc(-c2ccccn2)no1	NPC1 promoter act 0.45µM, SMN2 splice enh 4.5µM, FLuc modulator 1.9µM, Rab9 promoter act 0.32µM, ELG1 genotox 4.6µM
Cc1ccc(NC(=O)c2ccccc2-c2ccccc2C(=O)O)cc1	none
Cc1ccc(C(=O)N/C(=C\c2cccc([N+](=O)[O-])c2)C(=O)OCN2C(=O)c3ccccc3C2=O)cc1	FLuc modulator inconclusive
